# Screening results deposited in PubChem by several laboratories.
# This is a sample that favours compounds with a hit; in the whole collection about 28% have one here.
# CYP2C19 act: cytochrome P450 2C19 (human) activation; P33261; recombinant CYP2C19, luciferin-H EGE luminescence; active compounds read high; 0 = fully inhibited enzyme, 1 = untreated enzyme; activation factor at 5 µM; 96,000 tested, under 10 active; AID 1025;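 active means activation factor of at least 2 at 5 µM in the primary screen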;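 further: 0 = wells with 2.5 mM tranylcypromine and 1 = vehicle-only wells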
# D1 allo mod: D1 dopamine receptor (human) allosteric modulation; HEK293 D1, CRE-luciferase, dopamine EC30 potentiation; actives deviate in either direction; B-score at 10 µM; AID 641; P21728; 5.9% of 58,000 active;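 active means luminescence count or its row- and column-corrected plate score outside the 99.7% band of the plate's sample wells, on either side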
# CYP2C9 inhib: blocks human cytochrome P450 2C9; P11712; CYP2C9 Supersomes, luciferin-H conversion, luminescence; inhibition, % at 5 µM; 20% of 96,000 active;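 active means blocking of liver enzyme CYP2C9 beyond about 50% at 5 µM, limit read from the data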
# DAT uptake mod: human DAT dopamine uptake with cocaine, either direction | LLC-PK1 hDAT cells, [14C]-dopamine uptake with cocaine IC80; actives deviate in either direction | Q01959 | 1.3% of 110,000 active | B-score at 10 µM;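 active means Z score or B-score, a plate-position-corrected score, falls beyond the plate's 99.7% confidence bounds, in either direction; inactive means both scores lie inside the 99.7% bounds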;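 further: scored against the spread of the other compound wells on the same plate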
# Target sequence (Q01959 whole entry, looked up): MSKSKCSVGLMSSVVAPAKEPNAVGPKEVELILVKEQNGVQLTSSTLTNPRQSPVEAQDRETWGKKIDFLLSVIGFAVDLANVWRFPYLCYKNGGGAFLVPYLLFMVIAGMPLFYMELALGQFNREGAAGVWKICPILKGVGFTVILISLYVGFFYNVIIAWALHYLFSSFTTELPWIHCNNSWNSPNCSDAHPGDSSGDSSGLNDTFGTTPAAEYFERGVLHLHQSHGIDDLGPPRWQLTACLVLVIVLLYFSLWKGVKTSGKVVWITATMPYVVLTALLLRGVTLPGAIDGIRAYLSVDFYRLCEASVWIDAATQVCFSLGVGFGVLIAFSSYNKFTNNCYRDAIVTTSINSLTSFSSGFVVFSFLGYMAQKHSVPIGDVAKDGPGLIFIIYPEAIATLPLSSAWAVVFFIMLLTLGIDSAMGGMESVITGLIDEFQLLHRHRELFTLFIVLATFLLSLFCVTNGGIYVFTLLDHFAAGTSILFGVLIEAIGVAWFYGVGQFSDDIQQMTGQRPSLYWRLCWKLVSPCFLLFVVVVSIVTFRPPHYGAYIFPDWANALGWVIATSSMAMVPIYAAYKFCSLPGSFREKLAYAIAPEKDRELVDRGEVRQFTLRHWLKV
# CYP2C19 inh: human CYP2C19 inhibition | 21% of 96,000 active | inhibition, % at 5 µM | CYP2C19 Supersomes, luciferin-H EGE luminescence, 30 min | P33261;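 active means CYP2C19 inhibition above a set limit at 5 µM in the primary screen, cut at about 50% in these data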;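 further: plate controls were negative control wells for no effect and 2.5 mM tranylcypromine positive control for full effect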
# CYP2C9 activ: CYP2C9 (human) activation | P11712 | activation factor at 5 µM | recombinant CYP2C9, luciferin-H conversion, luminescence; active compounds read high; factor 1 = untreated enzyme, 0 = blocked | 1.4% of 96,000 active;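 active means activation factor of 2 or more for CYP2C9 at a 5 µM dose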;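 further: 0 = sulfaphenazole-blocked wells and 1 = vehicle-only wells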
# Starred values were filed as active, the others as inactive; / = no result given.
SMILES,CYP2C19 act,D1 allo mod,CYP2C9 inhib,DAT uptake mod,CYP2C19 inh,CYP2C9 activ
Brc1ccc(-c2noc(COc3ccc4ccccc4c3)n2)o1,0.9,/,-12,0.27,14,1.1
OCC1(c2cc(C(F)(F)F)n[nH]2)CCCCC1,0.8,0.17,22,-0.0081,22,0.8
CCC(Oc1ccccc1)C(=O)Nc1nnc(C)s1 (stereo not given),0.6,-1.6,63*,-1.1,41,0.4
CCOC(=O)c1ccc(N2C(=O)CC(N3CCC(Nc4ccc(F)cc4)CC3)C2=O)cc1 (stereo not given),0.8,/,19,-0.29,22,0.8
COc1cccc(-c2nc(CS(=O)(=O)CC(=O)N3CCN(c4ccccn4)CC3)c(C)o2)c1,0.8,0.13,51*,0.098,21,0.5
CN=C(Nc1ccc(C(=O)OC)cc1)SC1CC(=O)N(c2ccccc2F)C1=O (stereo not given),0.8,/,49,0.059,16,0.5
Cc1nn(-c2ccccc2)c2sc(C(=O)NC3CCCCC3)cc12,0.8,0.8,70*,-0.38,23,0.3
CCOC(=O)/C=C/c1ccc2c(c1)S(=O)(=O)N(Cc1ccc(OC)cc1)[C@H]2CC(=O)OCC,/,/,/,-0.49,/,/
CCOc1ccc(OCC)c(C2C(C#N)=C(N)N(c3cccnc3)C3=C2C(=O)CC(C)(C)C3)c1 (stereo not given),1.1,-0.36,1,-0.66,-14,1
O=c1cc(N2CCc3ccccc3C2)[nH]c(=O)n1Cc1ccc(F)cc1,/,-0.17,/,0.45,/,/
CCOC(=O)C1=C(C)N=C(/N=C/N(C)C)SC1c1ccccc1 (stereo not given),0.3,0.19,48,0.5,71*,0.5
Cc1ccc(-n2c(SCC(=O)NC3CCCCC3)nc3c(c2=O)SCC3)cc1,0.8,-0.12,8,0.63,24,0.9
CCCCCc1ccc(CC(=O)Nn2c(C)nc3ccccc3c2=O)cc1,0.4,/,95*,0.5,60*,0.1
CCN(CC)c1ccc(C2C3CCCCC3(O)CCN2CC(=O)N2CCCCC2)cc1 (stereo not given),0.9,-0.78,-10,-7.9*,5,1.1
S=C(NCc1ccc2[nH]c3c(c2c1)CCCC3)Nc1ccccc1,/,/,/,-0.25,/,/
O=C(c1csc2c1CCCC2)N1CCN(c2ncccn2)CC1,0.3,0.14,82*,0.28,65*,0.2
Cc1cc2ncn(C(=O)N3CCCC3)c2cc1C,/,/,/,-0.3,/,/
CC(C)C(c1nnnn1Cc1ccccc1)N1CCc2ccccc2C1 (stereo not given),0.6,-0.0035,53*,0.55,39,0.5
O=C(CCSCCC(=O)NCc1ccco1)NCc1ccco1,0.8,-0.02,90*,-0.5,16,0.1
CNC(=O)c1ccccc1NC(=O)c1ccc(C)c(S(=O)(=O)N2CCCCC2)c1,0.3,0.15,62*,0.11,70*,0.4
CCCCN(C(=O)Nc1ccc(OCC)cc1)C1CCN(C(C)=O)CC1,0.8,/,11,0.58,16,0.9
O=C(Nc1ccccc1N1CCN(C(=O)c2ccccc2)CC1)c1cc(Br)ccc1Cl,0.3,/,82*,0.49,71*,0.2
O=C(CSCc1ccccc1Cl)NN1C(=O)c2ccccc2C1=O,0.5,/,51*,-0.014,49,0.5
CCOc1ccc(C2CC(c3ccccc3C)n3ncnc3N2)cc1 (stereo not given),0.4,-0.9,3,-1.2,64*,1
CCCCCNC(=O)c1ccccc1SC,0.4,/,-29,-0.072,59*,1.3
COC(=O)c1ccccc1NC(=O)CSc1nnc(-c2ccoc2C)n1C,0.3,-0.24,32,0.0083,74*,0.7
CC(=O)c1c(C(C)=O)c(C)n(-c2ccc(N)cc2)c1C,1.2,/,20,/,-24,0.8
Cn1cc(Cl)c(C(=O)Nc2nc3ccccc3s2)n1,0.5,/,-6,1.2,54*,1.1
COc1ccc(CCNC(=O)C2CCN(S(=O)(=O)c3c(C)noc3C)CC2)cc1OC,1.2,-0.79,-26,0.63,-18,1.3
COc1cccc(OC)c1OCCN(C)C,0.9,/,2,-0.81,7,1
